Source: PubChem BioAssay (Tox21)
Inconclusive results are not listed. Entries that show only a call come without a potency. Some structures have more than one record in an assay (separate samples or runs), and their calls can disagree. Calls of active or inactive are those of the source. Unless noted, the call rests on the fitted dose curve; in most records, active means well fitted curve in the direction sought with a large enough effect in the repeat runs; inconclusive means weak or mixed curves; inactive means no such curve, though single readings can be large; an effect the other way counts as inactive or inconclusive.

Legend:
[1] = qHTS assay to identify small molecule antagonists of the thyroid receptor (TR) signaling pathway - cell viability counter screen (AID 743064); further: nearly all actives have a fitted effect of over 50% in size; further: potency means the concentration at half of the fitted maximal effect
Summary of the method: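 CellTiter-Fluor readout, 30 min at 37 °C/5% CO2, following 23.5 h incubation of GH3.TRE-Luc cells with test compound and 1 nM T3 (final).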

[2] = qHTS assay to identify small molecule antagonists of the thyroid receptor (TR) signaling pathway (AID 743065); further: nearly all actives have a fitted effect of over 55% in size; further: potency means the concentration at half of the fitted maximal effect
Summary of the method: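 GH3.TRE-Luc rat pituitary cells (two TREs driving luciferase) were dosed with compound, then stimulated with 1 nM T3 (final) for 23.5 h at 37 C. ONE-Glo luminescence was the read-out, with CellTiter-Fluor fluorescence as the cytotoxicity counter-screen.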

[3] = test system: thyroid hormone receptor (rat, GH3 cells); assay: qHTS assay to identify small molecule agonists of the thyroid receptor (TR) signaling pathway (AID 743066; calls by dose curve)
[4] = target: Estrogen receptor (Homo sapiens) (UniProt P03372); assay: qHTS assay to identify small molecule antagonists of the estrogen receptor alpha (ER-alpha) signaling pathway (AID 743069; active means well fitted curve in the direction sought with a large enough effect in the signal ratio in the repeat runs, not every such curve was filed as active; the % refers to the signal ratio)
Summary of the method: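 In this cell-based reporter format, GripTite HEK293 cells harbouring ER-alpha-UAS-bla were grown overnight with 2% charcoal-stripped FBS, dosed with DMSO-dissolved compounds, then challenged with 17beta-estradiol. After 18 hr at 37C, beta-lactamase activity was detected by FRET fluorescence.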

[5] = qHTS assay to identify small molecule antagonists of the estrogen receptor alpha (ER-alpha) signaling pathway - cell viability counter screen (AID 743074; calls by dose curve; further: nearly all actives have a fitted effect of over 45% in size)
[6] = target: Estrogen receptor (Homo sapiens) (UniProt P03372); assay: qHTS assay to identify small molecule agonists of the estrogen receptor alpha (ER-alpha) signaling pathway (AID 743075; calls by dose curve)
[7] = target: Estrogen receptor (Homo sapiens) (UniProt P03372); assay: qHTS assay to identify small molecule agonists of the estrogen receptor alpha (ER-alpha) signaling pathway using the BG1 cell line (AID 743079); further: nearly all actives have a fitted effect of over 20% in size; further: potency means the concentration at half of the fitted maximal effect
[8] = qHTS assay to identify small molecule antagonists of the estrogen receptor alpha (ER-alpha) signaling pathway using the BG1 cell line (AID 743080; calls by dose curve;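 further: BG1 cells stimulated with 17beta-estradiol alongside compound; series mostly up to about 70 µM; nearly all actives have a fitted effect of over 25% in size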)
Summary of the method: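 After 5 days in phenol-red-free 10% charcoal-stripped FBS medium, BG1-Luc-4E2 cells were seeded, left 24 h at 37 C, co-treated with compounds and 17beta-estradiol for 21.5 h, then assayed for viability and luciferase.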

[9] = qHTS assay to identify small molecule antagonists of the estrogen receptor alpha (ER-alpha) signaling pathway using the BG1 cell line - cell viability counter screen (AID 743081);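 further: compound given together with 17beta-estradiol as the ER stimulus; series mostly up to about 70 µM; nearly all actives have a fitted effect of over 45% in size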
Aromatase (Homo sapiens) = Aromatase (Homo sapiens) (UniProt P11511); assay: qHTS assay to identify aromatase inhibitors (AID 743083); further: series mostly up to about 70 µM; nearly all actives have a fitted effect of over 55% in size
Chain of Aromatase (Homo sapiens) (P11511 whole entry, looked up): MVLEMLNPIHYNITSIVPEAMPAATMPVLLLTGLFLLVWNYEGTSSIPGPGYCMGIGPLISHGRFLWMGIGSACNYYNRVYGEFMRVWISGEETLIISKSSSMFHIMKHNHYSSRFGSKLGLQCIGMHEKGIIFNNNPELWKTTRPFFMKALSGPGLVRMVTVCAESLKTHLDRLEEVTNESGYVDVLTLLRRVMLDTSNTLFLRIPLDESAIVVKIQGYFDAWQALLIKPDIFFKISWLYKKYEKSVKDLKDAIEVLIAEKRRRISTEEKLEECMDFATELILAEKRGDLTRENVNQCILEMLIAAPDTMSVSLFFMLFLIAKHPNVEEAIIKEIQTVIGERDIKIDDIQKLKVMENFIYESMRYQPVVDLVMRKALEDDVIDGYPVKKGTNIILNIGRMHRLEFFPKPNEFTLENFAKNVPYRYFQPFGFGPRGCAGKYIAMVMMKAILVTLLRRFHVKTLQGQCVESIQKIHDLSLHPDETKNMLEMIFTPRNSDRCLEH

Chain of Estrogen receptor (Homo sapiens) (P03372 whole entry, looked up): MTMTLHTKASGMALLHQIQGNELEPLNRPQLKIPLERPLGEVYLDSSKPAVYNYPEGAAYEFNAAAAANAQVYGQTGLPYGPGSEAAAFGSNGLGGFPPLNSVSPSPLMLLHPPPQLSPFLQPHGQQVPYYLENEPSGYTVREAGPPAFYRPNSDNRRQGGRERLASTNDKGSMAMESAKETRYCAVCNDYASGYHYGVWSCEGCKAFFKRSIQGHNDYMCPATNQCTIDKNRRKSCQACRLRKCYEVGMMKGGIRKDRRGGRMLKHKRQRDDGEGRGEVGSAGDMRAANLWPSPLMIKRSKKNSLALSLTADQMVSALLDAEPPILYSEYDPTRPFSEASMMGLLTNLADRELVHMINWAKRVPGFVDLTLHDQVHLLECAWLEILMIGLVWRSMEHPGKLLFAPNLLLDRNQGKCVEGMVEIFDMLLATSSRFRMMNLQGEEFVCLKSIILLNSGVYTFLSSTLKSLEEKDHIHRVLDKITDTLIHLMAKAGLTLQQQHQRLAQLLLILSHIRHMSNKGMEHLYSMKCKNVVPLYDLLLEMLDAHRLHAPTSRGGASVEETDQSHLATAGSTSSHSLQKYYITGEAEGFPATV

Row | SMILES | Potency [1] | Potency [2] | outcome [3] | outcome [4] | outcome [5] | Potency [6] | Potency [7] | outcome [8] | Potency [9] | Potency (Aromatase (Homo sapiens))
1 | CC/C=C\CCOC(C)=O | inactive | inactive | inactive | inactive | inactive | inactive | inactive | inactive | inactive | inactive
2 | COc1ccccc1OCC(O)CN1CCN(CC(=O)Nc2c(C)cccc2C)CC1 (stereo not drawn) | inactive | inactive | inactive | inactive | inactive | inactive | inactive | inactive | inactive | inactive
3 | NS(=O)(=O)c1cc(C(=O)O)cc(N2CCCC2)c1Oc1ccccc1 | inactive | inactive | inactive | inactive | inactive | inactive | inactive | inactive | inactive | inactive
4 | CC(C)NC(=O)NC(C)C | inactive | inactive | inactive | inactive | inactive | inactive | inactive | inactive | inactive | inactive
5 | CCOC(=O)Nc1ccc(NCc2ccc(F)cc2)nc1N | inactive | inactive | inactive | inactive | inactive | inactive | 3.35 µM (active) and inactive | inactive | inactive | 
6 | OCCOc1ccc(OCCO)cc1 | inactive | inactive | inactive | inactive | inactive | inactive | inactive | inactive | inactive | inactive
7 | N=c1nc(N2CCCCC2)cc(N)n1O | inactive | inactive | inactive | inactive | inactive | inactive | inactive | inactive | inactive | inactive
8 | CC(=O)Nc1ccc(S(N)(=O)=O)cc1 | inactive | inactive | inactive | inactive | inactive | inactive | inactive | inactive | inactive | inactive
9 | CCN1CCC[C@H]1CNC(=O)c1c(O)c(Cl)cc(Cl)c1OC | inactive | inactive | inactive | inactive | inactive | inactive | inactive | inactive | inactive | inactive
10 | O=C(O)Cc1ccc(CCNS(=O)(=O)c2ccc(Cl)cc2)cc1 | inactive | inactive | inactive | inactive | inactive | inactive | inactive | inactive | inactive | inactive
11 | c1cnc(N2CCN(Cc3ccc4c(c3)OCO4)CC2)nc1 | inactive | inactive | inactive | inactive | inactive | inactive | inactive | inactive | inactive | inactive
12 | O=c1n(CCO)c(=O)n(CCO)c(=O)n1CCO | inactive | inactive | inactive | inactive | inactive | inactive | inactive | inactive | inactive | inactive
13 | O=C1OC(=O)C2CCCCC12 (stereo not drawn) | inactive | inactive | inactive | inactive | inactive | inactive | inactive | inactive | inactive | inactive
14 | CCC(C)C1CCCCC1=O (stereo not drawn) | inactive | inactive | inactive | inactive | inactive | inactive | inactive | inactive | inactive | inactive
15 | Nc1ccc(S(=O)(=O)Nc2ccnn2-c2ccccc2)cc1 | inactive | inactive | inactive | inactive | inactive | inactive | inactive | inactive | inactive | inactive
16 | CN(C)CCCNCCCN(C)C | inactive | inactive | inactive | inactive | inactive | inactive | inactive | inactive | inactive | inactive
17 | CO[Si](CCCOCC1CO1)(OC)OC (stereo not drawn) | inactive | inactive | inactive | inactive | inactive | inactive | inactive | inactive | inactive | inactive
18 | O=C(O)CCCl | inactive | inactive | inactive | inactive | inactive | inactive | inactive | inactive | inactive | inactive
19 | CC(C[N+](C)(C)C)OC(N)=O (stereo not drawn) | inactive | inactive | inactive | inactive | inactive | inactive | inactive | inactive | inactive | inactive
20 | C[C@@H]1CCN(C(=O)[C@H](CCCN=C(N)N)NS(=O)(=O)c2cccc3c2NC[C@H](C)C3)[C@@H](C(=O)O)C1 | inactive | inactive | inactive | inactive | inactive | inactive | inactive | inactive | inactive | inactive
21 | Cc1cc(O)cc2c1O[C@](C)(CCC[C@H](C)CCC[C@H](C)CCCC(C)C)CC2 | inactive | inactive | inactive | inactive | inactive | inactive | inactive | inactive | inactive | inactive
22 | C=CCS(=O)(=O)O | inactive | inactive | inactive | inactive | inactive | inactive | inactive | inactive | inactive | inactive
23 | COC(=O)NN | inactive | inactive | inactive | inactive | inactive | inactive | inactive | inactive | inactive | inactive
24 | Cc1ccc(C#N)cc1 | inactive | inactive | inactive | inactive | inactive | inactive | inactive | inactive | inactive | inactive
25 | O=c1cc(CO)occ1O | inactive | inactive | inactive | inactive | inactive | inactive | inactive | inactive | inactive | inactive

Row | SMILES | Potency [1] | Potency [2] | outcome [3] | outcome [4] | outcome [5] | Potency [6] | Potency [7] | outcome [8] | Potency [9] | Potency (Aromatase (Homo sapiens))
26 | N=C(N)c1ccc2cc(OC(=O)c3ccc(N=C(N)N)cc3)ccc2c1 | inactive | inactive | inactive | inactive | inactive | inactive | inactive | inactive | inactive | inactive
27 | CCSC(=O)N(CC(C)C)CC(C)C | inactive | inactive | inactive | inactive | inactive | inactive | inactive | inactive | inactive | inactive
28 | CC(C)c1cc2c(cc1S(=O)(=O)O)[C@@]1(C)CCC[C@@](C)(C(=O)O)[C@@H]1CC2 | inactive | inactive | inactive | inactive | inactive | inactive | inactive | inactive | inactive | inactive
29 | C=C(C)CS(=O)(=O)O | inactive | inactive | inactive | inactive | inactive | inactive | inactive | inactive | inactive | inactive
30 | Cc1ccc(Cl)cc1Cl | inactive | inactive | inactive | inactive | inactive | inactive | inactive | inactive | inactive | inactive
31 | CCOC(=O)C(=O)OCC | inactive | inactive | inactive | inactive | inactive | inactive | inactive | inactive | inactive | inactive
32 | O=C1CCCCCCCCCCCN1 | inactive | inactive | inactive | inactive | inactive | inactive | inactive | inactive | inactive | inactive
33 | NS(=O)(=O)c1ccc(C(=O)O)cc1 | inactive | inactive | inactive | inactive | inactive | inactive | inactive | inactive | inactive | inactive
34 | CCn1ccnc1CC1COc2ccccc2O1 (stereo not drawn) | inactive | inactive | inactive | inactive | inactive | inactive | inactive | inactive | inactive | inactive
35 | CCOC(=O)[C@H](CCc1ccccc1)N[C@@H](C)C(=O)N1[C@H](C(=O)O)C[C@@H]2CCC[C@@H]21 | inactive | inactive | inactive | inactive | inactive | inactive | inactive | inactive | inactive | inactive
36 | CC1(C)C(O)C(C)(C)C1O (stereo not drawn) | inactive | inactive | inactive | inactive | inactive | inactive | inactive | inactive | inactive | inactive
37 | CCCCC/C=C\CCC=O | inactive | inactive | inactive | inactive | inactive | inactive | inactive | inactive | inactive | inactive
38 | C=C1CC[C@H]2C[C@@H]1C2(C)C | inactive | inactive | inactive | inactive | inactive | inactive | inactive | inactive | inactive | inactive
39 | COCCCOCCCOC | inactive | inactive | inactive | inactive | inactive | inactive | inactive | inactive | inactive | inactive
40 | OC1CCCCC1c1ccccc1 (stereo not drawn) | inactive | inactive | inactive | inactive | inactive | inactive | inactive | inactive | inactive | inactive
41 | CC(C)(C)c1nnc(NS(=O)(=O)c2ccccc2)s1 | inactive | inactive | inactive | inactive | inactive | inactive | inactive | inactive | inactive | inactive
42 | CC(C)(O)C#CC(C)(C)O | inactive | inactive | inactive | inactive | inactive | inactive | inactive | inactive | inactive | inactive
43 | OCCCC1CCCCC1 | inactive | inactive | inactive | inactive | inactive | inactive | inactive | inactive | inactive | inactive
44 | CC(C(=O)O)c1ccc(CC2CCCC2=O)cc1 (stereo not drawn) | inactive | inactive | inactive | inactive | inactive | inactive | inactive | inactive | inactive | inactive
45 | O=C(O)COc1nn(Cc2ccccc2)c2ccccc12 | inactive | inactive | inactive | inactive | inactive | inactive | inactive | inactive | inactive | inactive
46 | O=C1CCCN1C1CCCCC1 | inactive | inactive | inactive | inactive | inactive | inactive | inactive | inactive | inactive | inactive
47 | CN1CCC(=C2c3ccccc3CC(=O)c3sccc32)CC1 | 15 µM (active) | 23.7 µM (active) | inactive | inactive | inactive | inactive | inactive | inactive |  | inactive
48 | CCCCCCCCCCCCCCCCC | inactive | inactive | inactive | inactive | inactive | inactive | 61.1 µM (active) | inactive | inactive | inactive
49 | CC(C)(C)NCCNC(C)(C)C | inactive | inactive | inactive | inactive | inactive | inactive | inactive | inactive | inactive | inactive
